Active and inactive are the calls of the source. Rule for the calls: active = hit-call score of the fitted dose curve at least 0.9, where 1 is the maximum; inactive = score below 0.9.
What follows are compounds tested against Hepatocyte nuclear factor 3-beta (Homo sapiens) (UniProt Q9Y261) (assay: ATG_FoxA2_CIS: Attagene CIS-FACTORIAL HepG2 Assay for human Forkhead box A2 (FOXA2) (AID 2282942)). Settings: HepG2 cis-reporter transcription factor activity, 24 h; actives raise or lower the signal.
Chain of Hepatocyte nuclear factor 3-beta (Homo sapiens) (Q9Y261 whole entry, looked up): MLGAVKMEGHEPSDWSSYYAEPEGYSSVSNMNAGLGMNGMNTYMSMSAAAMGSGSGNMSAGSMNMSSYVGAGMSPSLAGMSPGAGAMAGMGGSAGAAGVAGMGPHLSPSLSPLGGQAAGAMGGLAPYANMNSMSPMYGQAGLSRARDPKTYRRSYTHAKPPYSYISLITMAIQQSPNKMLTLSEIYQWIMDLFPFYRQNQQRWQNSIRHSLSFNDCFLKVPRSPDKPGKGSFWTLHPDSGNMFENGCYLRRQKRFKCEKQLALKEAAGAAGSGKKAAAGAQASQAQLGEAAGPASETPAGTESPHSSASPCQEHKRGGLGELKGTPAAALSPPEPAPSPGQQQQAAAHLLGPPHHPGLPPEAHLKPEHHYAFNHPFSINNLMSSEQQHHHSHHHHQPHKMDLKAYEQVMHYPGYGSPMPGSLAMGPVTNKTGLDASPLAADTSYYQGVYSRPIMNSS
Experimental: ATG_CIS is a cell-based, multiplexed-readout assay that uses HepG2, a human liver cell line, with measurements taken at 24 hours after chemical dosing in a 24-well plate.ATG_FoxA2_CIS is one of 52 assay component(s) measured or calculated from the ATG_CIS assay. It is designed to make measurements of mRNA induction, a form of inducible reporter, as detected with fluorescence intensity signals by Reverse transcription polymerase chain reaction (RT-PCR) and Capillary electrophoresis technology.Data from the assay component ATG_FoxA2_CIS was analyzed into 1 assay endpoint. This assay endpoint, ATG_FoxA2_CIS, was analyzed with bidirectional fitting relative to DMSO as the negative control and baseline of activity. Using a type of inducible reporter, measures of mRNA for gain or loss-of-signal activity can be used to understand the reporter gene at the transcription factor-level as they relate to the gene FOXA2. Furthermore, this assay endpoint can be referred to as a primary readout, because this assay has produced multiple assay endpoints where this one serves a reporter gene function. To generalize the intended target to other relatable targets, this assay endpoint is annotated to the dna binding intended target family, where the subfamily is forkhead box protein.
Human liver HepG2 cells are transiently transfected with multiple reporter transcription units (MRTUs) in 6-well plates using FuGene 6 reagent (Roche; 3 ml FuGene/1 mg DNA). The MRTU constructs are regulated by a cis-regulating element (promoter). […] A major difference between the CIS and TRANS system is that in CIS activities of endogenous TFs are measured, whereas the TRANS assay evaluates changes in activities of exogenous, chimeric NR-Gal4 proteins. […] At the end of 24 hour incubation, total RNA was isolated using TriZol reagent (Invitrogen). The isolated RNA is then reverse-transcribed using oligo(dT) primer and Mo-MLV reverse transcriptase (Invitrogen) with DNAse I (Ambion) treatment for 30 min. The one-tenth of the produced cDNA was amplified by PCR using Taq DNA polymerase (Invitrogen) and two reporter sequence-specific primers. The PCR products were fluorescently labeled by primer extension with 6-arboxyfluorescein (6-FAM) 5'-labeled reporter sequence-specific primer (2 min at 95 C, 20 s at 68 C and 10 min at 72 C) and these products were digested with 5U of HpaI (New England Biolabs) for 2h at 37 C. The fragments were purified using Qiaquick PCR columns (Qiagen), analyzed on an ABI 3130xL genetic analyzer (Applied Biosystems) with peak positions identified by using a set of X-rhodamine (ROX)-labeled MapMarker1000 molecular weight standards (BioVentures). The raw capillary electrophoresis data was processed using Attagraph software (Attagene).
`CCCCSP(=O)(SCCCC)SCCCC` was tested, and the outcome was “inactive”. For `O=c1ccc(=O)[nH][nH]1`, the outcome was “inactive”. For `CC(=NC#N)N(C)Cc1ccc(Cl)nc1`, the outcome was “inactive”. In the case of `Cc1nn(-c2cc(NS(C)(=O)=O)c(Cl)cc2Cl)c(=O)n1C(F)F`, the outcome is reported as “inactive”. For `Nc1c(Cl)cc([N+](=O)[O-])cc1Cl`, the AC50 was 76.1 µM (active). With `CCC(=NOC/C=C/Cl)C1=C(O)CC(C2CCOCC2)CC1=O` (stereo not given) the outcome was “inactive”. `CCNc1nc(Cl)nc(NC(C)(C)C#N)n1` was tested, and the outcome was “inactive”. In the case of `CNC(=O)ON=C(C)SC`, the outcome is reported as “inactive”. With `CSC1=N[C@@](C)(c2ccccc2)C(=O)N1Nc1ccccc1` the outcome was “inactive”. `Cc1cc(C2CC2)nc(Nc2ccccc2)n1` was tested, and the AC50 was 33 µM (active). `C[Si](Cn1cncn1)(c1ccc(F)cc1)c1ccc(F)cc1` was tested, and the outcome was “inactive”. In the case of `FC(F)C(F)(F)OCC(Cn1cncn1)c1ccc(Cl)cc1Cl` (stereo not given), the AC50 is reported as 50 µM (active). With `COc1cccc(C(=O)NN(C(=O)c2cc(C)cc(C)c2)C(C)(C)C)c1C` the outcome was “inactive”. In the case of `CC1=NNC(=O)N(/N=C/c2cccnc2)C1`, the outcome is reported as “inactive”. With `CC(C)N(C(=O)SCC(Cl)=C(Cl)Cl)C(C)C` the outcome was “inactive”. For `CNC(=O)Oc1cccc2c1OC(C)(C)O2`, the outcome was “inactive”. `CCc1cnc(C2=NC(C)(C(C)C)C(=O)N2)c(C(=O)O)c1` (stereo not given) was tested, and the outcome was “inactive”. With `N#CSCSC#N` the outcome was “inactive”. In the case of `CN(C)NC(=O)CCC(=O)O`, the outcome is reported as “inactive”. With `CC1(C(=O)Nc2ccc(O)c(Cl)c2Cl)CCCCC1` the outcome was “inactive”. `CC(Oc1cccc(Cl)c1)C(=O)O` (stereo not given) was tested, and the outcome was “inactive”. In the case of `C=C(C)[C@H]1Cc2c(ccc3c2O[C@@H]2COc4cc(OC)c(OC)cc4[C@@H]2C3=O)O1`, the outcome is reported as “inactive”. In the case of `CCOP(=S)(OCC)SCCSCC`, the outcome is reported as “inactive”. `CN1COCN(Cc2cnc(Cl)s2)C1=N[N+](=O)[O-]` was tested, and the outcome was “inactive”. For `CC(C1CC1)C(O)(Cn1cncn1)c1ccc(Cl)cc1` (stereo not given), the outcome was “inactive”. With `CCc1cccc(CC)c1N(COC)C(=O)CCl` the outcome was “inactive”. In the case of `CCOP(=S)(OCC)Oc1cc(C)nc(C(C)C)n1`, the outcome is reported as “inactive”. With `CCCSP(=O)(OCC)Oc1ccc(Br)cc1Cl` (stereo not given) the outcome was “inactive”. In the case of `CCOP(=S)(OCC)Oc1ccc([N+](=O)[O-])cc1`, the outcome is reported as “inactive”. With `Nc1nc(N)nc(NC2CC2)n1` the outcome was “inactive”. In the case of `CCCCOC(=O)[C@@H](C)Oc1ccc(Oc2ccc(C#N)cc2F)cc1`, the outcome is reported as “inactive”. With `CN(C)C(=O)Nc1cccc(C(F)(F)F)c1` the outcome was “inactive”. `CSc1nc(NC(C)C)nc(NC(C)C)n1` was tested, and the outcome was “inactive”. In the case of `CCOP(=O)(OCC)Oc1cc(C)nc(C(C)C)n1`, the outcome is reported as “inactive”. `CC[C@H](C)[C@H]1O[C@]2(C=C[C@@H]1C)C[C@@H]1C[C@@H](C/C=C(\C)[C@@H](O[C@H]3C[C@H](OC)[C@@H](O[C@H]4C[C@H](OC)[C@@H](NC)[C@H](C)O4)[C@H](C)O3)[C@@H](C)/C=C/C=C3\CO[C@@H]4[C@H](O)C(C)=C[C@@H](C(=O)O1)[C@]34O)O2` was tested, and the outcome was “inactive”. For `COP(=O)(OC)OC(Br)C(Cl)(Cl)Br` (stereo not given), the outcome was “inactive”. For `CON=C(C(=O)OC)c1ccccc1CON=C(C)c1cccc(C(F)(F)F)c1`, the outcome was “inactive”. For `CCc1cccc(C)c1N(C(=O)CCl)C(C)COC` (stereo not given), the outcome was “inactive”. For `COP(=O)(OC)SCn1c(=O)oc2cc(Cl)cnc21`, the outcome was “inactive”. `CC(COc1ccc(Oc2ccccc2)cc1)Oc1ccccn1` (stereo not given) was tested, and the outcome was “inactive”.

Reference: PubChem BioAssay (EPA / NIEHS)
